Molecules are shown by their SMILES. The panel holds about 83,000 compounds, 20% with a hit somewhere; the sample as a whole holds those more often.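 48-hour exposure, single concentration, 96-well plates; percent growth endpoint where 0 means no net growth. Active: below 10.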 Values without a mark were called inactive. Activity calls are given as the source filed them.

From PubChem BioAssay (NCI) come the findings set out here.

This test concerns SK-MEL-28 melanoma. Description: NCI-60 one-dose screen, 48 h (100 = growth as untreated, 0 = no growth, -100 = all killed). The following applies: 10 µM unless noted.
For `CSC(=S)N/N=C(\C)c1ccccn1`, the growth is 42.4%.
For `CCOC(=O)C1=C(C)NC(SCc2nnc(-c3ccc(Cl)cc3)o2)=NC1c1ccc(Br)cc1` (stereo not given) the value was 81.3%; for `CC(CN1CCN(C)CC1)CN1c2ccccc2Sc2ccc(C(F)(F)F)cc21` (stereo not given), 22.4%.
For `CCCOC(=O)C1c2cc3c(cc2CC(C)C1C(=O)OCCC)OCO3` (stereo not given) the value was 103%; for `COc1cc(C2CC(c3ccc(Nc4ccnc5cc(Cl)ccc45)cc3)=NN2c2ccccc2)cc(OC)c1OC` (stereo not given), 79.1%.
On to `CC(=O)c1c(C)nc(-c2cc(C)cc(Cl)c2)nc1-c1cccc(Oc2ccccc2)c1`, for which the growth was 76.2%.
On to `CC(C)NC(=O)OCC#CCOC(=O)NC(C)C`, for which the growth is 104%.
For `Cc1nc2c(-c3cnc(N)nc3)nc(N3CCOCC3)nc2n1C(C)C` the value was -10.1% (active); for `[Ag].[Ag].[NH-]S(=O)(=O)c1ccc(N=Nc2cc(N=Nc3ccc(S([NH-])(=O)=O)cc3)c3c(NC(=O)C(Cl)Cl)cccc3c2OC(=O)C(Cl)Cl)cc1.[c-]1nccs1.[c-]1nccs1`, 89.1%.
Next, `Cc1nc2ccc(Nc3nc(N4CCOCC4)nc(N4CCN(C)CC4)n3)cc2n1Cc1ccccc1`: 64.1%.
With `CC(C)CC(NC(=O)C(CCCN=C(N)N)NC(=O)OCc1ccccc1)C(=O)NC(CNC(=O)/C=C/c1ccccc1)C(C)C` (stereo not given), the growth was 93.5%.
For `CCOC(=O)c1ccc(NCCC(=O)O)cc1` the value was 107%; for `Cc1ccc(-c2cnc3sc4ccc(Cl)cc4n23)cc1`, 109%; for `CCOC(=O)c1ccccc1SC(C[N+](=O)[O-])c1ccccc1` (stereo not given), 98.3%.
For `CC(C)CC(NC(=O)OCC1c2ccccc2-c2ccccc21)C(=O)O` (stereo not given) the value was 105%.
